TR SRC2 fluor cs = counter-screen for TRb-SRC2 inhibitors: fluorescence interference; TRb/SRC2 Texas Red total fluorescence interference; 280,000 compounds, 0.29% hits; Potency, µM (highest dose often 106 µM), inactives show top-dose fluorescence change, negative = quenching; active = well fitted curve in either direction with a large enough effect; inconclusive = small, poorly fitted or top-dose-only effect
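Flags fluorescent or light-absorbing compounds by total fluorescence, S + 2P, at 555 nm excitation and 632 nm emission. Mixture: 20 nM Texas Red SRC2 peptide, 0.6 uM human TRb LBD, 1 uM T3, 5% DMSO; compound exposure 5 h at ambient temperature.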
Tau fibril ThT = tau fibrillization inhibition (ThT binding). recombinant tau K18 P301L, heparin-induced fibrillization, ThT fluorescence. 270,000 compounds, 2.1% hits. Potency, µM (highest dose often 57.4 µM), without a hit: top-dose activity, negative = inhibition, most hits filed as inhibitors. AID 1460. P10636; also: nearly all actives have a fitted effect of over 55% in size
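Tau K18 P301L fragment (15 uM unlabeled plus 0.24 uM Alexa 594-labeled) in 100 mM sodium acetate pH 7 with compound, fibrillization induced by 20 uM heparin for 6 hr at 37 C. Thioflavin T (30 uM) added, fluorescence read after 1 hr (ex 450, em 510 nm).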
Tau fluor counter = counter-screen for tau fibril formation inhibitors; tau K18 P301L (four-repeat tau fragment) Alexa594 fluorescence, heparin fibrillization; Potency, µM (series often up to 57.7 µM), inactives show top-dose activity change, negative = decrease; 280,000 compounds, 0.93% hits; AID 1463; also: nearly all actives have a fitted effect of over 55% in size
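Human K18 P301L tau (15 uM unlabeled plus 0.24 uM Alexa 594-labeled, final) in 100 mM sodium acetate pH 7 was mixed with compound and 20 uM heparin and incubated 6 hr at 37 C.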
TRb-SRC2 inh = inhibitors of human thyroid hormone receptor beta-SRC2 interaction | P10828 | TRbeta-SRC2 peptide binding, fluorescence polarization; receptor liganded with 1 µM T3 | Potency, µM (highest dose often 106 µM), for the others: at the top dose activity change, negative = inhibition, most hits filed as inhibitors | 280,000 compounds, 0.065% hits;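 also: plate controls were bound peptide for no effect and peptide without receptor for full effect; nearly all actives have a fitted effect of over 50% in size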
Target sequence (P10828 whole entry, looked up): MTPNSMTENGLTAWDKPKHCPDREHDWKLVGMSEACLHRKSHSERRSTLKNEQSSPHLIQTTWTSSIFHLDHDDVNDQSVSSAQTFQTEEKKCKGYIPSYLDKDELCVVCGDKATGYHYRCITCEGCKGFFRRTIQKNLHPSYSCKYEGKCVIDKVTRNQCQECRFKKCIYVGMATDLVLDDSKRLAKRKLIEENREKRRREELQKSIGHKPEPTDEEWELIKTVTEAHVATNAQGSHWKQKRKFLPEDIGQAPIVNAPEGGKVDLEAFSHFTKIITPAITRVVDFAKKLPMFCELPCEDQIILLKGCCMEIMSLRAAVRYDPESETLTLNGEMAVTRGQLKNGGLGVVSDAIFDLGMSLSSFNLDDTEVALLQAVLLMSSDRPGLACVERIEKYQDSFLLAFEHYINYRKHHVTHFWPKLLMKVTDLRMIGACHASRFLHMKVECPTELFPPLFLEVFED
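A fluorescence polarization screen tested compounds at multiple concentrations against complex formation between 0.6 uM TRb ligand-binding domain and 20 nM Texas Red SRC2 peptide, with 1 uM T3 present; readout after 5 hr.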
Tau fibril FP = inhibitors of human tau fibril formation. P10636. K18 P301L tau heparin fibrillization, Alexa594 FP, 6 h. Potency, µM (top dose mostly 57.7 µM), inactives show at the top dose activity, negative = inhibition, most hits filed as inhibitors. 280,000 compounds, 0.39% hits; also: nearly all actives have a fitted effect of over 55% in size
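Human tau K18 […] P301L fragment, 15 uM unlabeled plus 0.24 uM Alexa 594-labeled tau (final), with compound and 20 uM heparin in 100 mM sodium acetate pH 7; 6 hr at 37 C, then Alexa 594 FP read.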
JMJD2E inh = inhibitors of human JMJD2E histone demethylase; B2RXH2; JMJD2E catalytic domain, FDH-coupled NADH fluorescence (FDH is formaldehyde dehydrogenase); Potency, µM (highest dose often 57.1 µM), inactives show top-dose activity change, negative = inhibition, usual class: inhibitors; 230,000 compounds, 1.6% hits; AID 2147; active = well fitted inhibition curve with a large enough effect, not every such curve was filed as active; inconclusive = small, poorly fitted or top-dose-only effect, or another doubt; inactive = no such curve, though single readings can be large or run the other way;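 also: 0% = wells with enzyme and -100% = buffer wells without enzyme; nearly all actives have a fitted effect of over 50% in size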
An asterisk follows results filed as active; ? = inconclusive; . = not tested or not shown; [ ] = remark or other dose. Hits are enriched below; roughly 3.5% of the tested compounds scored in any of these assays. Unless noted, calls follow the shape of the dose curve; as a rule, active = well fitted curve in the direction sought with a large enough effect; inconclusive = small, poorly fitted or top-dose-only effect, or another doubt; inactive = no such curve, though single readings can be large; an effect the other way counts as inactive or inconclusive. Unless noted, % is scaled to controls: 0 for no effect and ±100 for the full control effect; potency is read from the fitted curve at half-maximal effect.

SMILES | TR SRC2 fluor cs | Tau fibril ThT | Tau fluor counter | TRb-SRC2 inh | Tau fibril FP | JMJD2E inh
CC(=O)Oc1ccc(C(=O)[C@H]2[C@H]3C(=O)N(c4ccccc4)C(=O)[C@H]3[C@@H]3C=CC=NN32)cc1 | 1% | -3% | -11% | 9% | -3% | -4%
COc1ccccc1Nc1nc(-c2sc(NC(=O)CC(C)C)nc2C)cs1 | 8% | ? | ? | -10% | 5% | ?
COc1ccc(Nc2nc3[nH]c(=O)cc(O)c3s2)cc1 | -1% | 11% | 11% | 0% | 2% | -4%
COc1ccc(-c2nc(C#N)c(NCc3ccc(C)cc3)o2)cc1OC | -7% | 0% | ? | 5% | 10% | ?
Cc1ccc(C(=O)Nc2sc3c(c2C(=O)NCc2ccco2)CCCC3)cc1 | -2% | -10% | -22% | -10% | 3% | ?
O=[N+]([O-])c1cc(C(F)(F)F)cc([N+](=O)[O-])c1NCCNC(=S)Nc1cccc(F)c1 | 3% | ? | 8.9µM*[quencher] | 6% | -7% | -6%
Cc1cccc(/C=C/C(=O)c2cc(Br)ccc(=O)c2O)c1 | -7% | 14µM* | ? | -19% | ? | ?
COc1ccc(CNc2oc(/C=C/c3cccc(OC)c3)nc2C#N)cc1 | -5% | ? | 6.3µM*[quencher] | -2% | ? | .
COc1cc(/C=C/c2ccc3cccc(OC)c3n2)c(O)c([N+](=O)[O-])c1 | 0% | 1µM* | ? | -1% | -12% | -7%
Cc1ccc(CN2CCN(/N=C/c3ccc(C(=O)O)cc3)CC2)cc1 | 0.063µM*[quencher] | 0% | -7% | -6% | -9% | -5%
CCCOc1cc(N)ccc1C(=O)OCCN(CC)CC | -1%[53 µM] | . | . | -5%[53 µM] | . | -4%[25.5 µM]
O=C(Nc1nc2ccccc2n1CCN1CCOCC1)c1cn(-c2ccccc2)nc1-c1ccccc1 | 2% | 1% | ? | -7% | -11% | 25µM*
CNc1ccc(/C=C2\CSc3ccccc3C2=O)cc1[N+](=O)[O-] | -3% | 2.5µM* | 14% | -7% | -1% | 5%
CNC(=S)N(CCc1c(C)[nH]c2ccc(C)cc12)Cc1ccco1 | -2% | ? | ? | 0% | ? | 4%
CC[C@H](C)[C@H](NC(N)=O)C(=O)NCCc1ccc(Cl)cc1 | 0% | -1% | -8% | -4% | -4% | 17%
N#C/C(=C\c1cccnc1)C(=O)Nc1ccccc1 | 17% | -11% | -9% | -12% | 9% | ?
COc1ccccc1[C@H]1C(c2cccc(C)c2)=NN(c2ccccc2)[C@@H]1CO | -5% | -20%[81.4 µM] | ? | 1% | ? | .
CN(C)S(=O)(=O)c1cc(NC(=O)CSc2nn(-c3ccc(Cl)cc3)c(=S)s2)ccc1Cl | -1%[53 µM] | ? | ? | 2%[53 µM] | 25µM* | -5%
COc1ccccc1N1CCN(Cc2cc(Br)c(O)c3ncccc23)CC1 | -1% | ? | ? | -2% | 6% | 25µM*
COc1ccccc1NS(=O)(=O)c1cc(NC(=O)c2[nH]c(C)c(C(C)=O)c2C)ccc1N1CCOCC1 | 2% | -12% | 13µM*[quencher] | 3% | ? | -3%
O=C(CSc1nc(-c2ccccc2)c(-c2ccccc2)[nH]1)Nc1ccc2c(c1)OCO2 | -1% | -6% | ? | -3% | 5% | -4%
CC[n+]1ccccc1/C=C/Nc1ccccc1 | -1% | 5% | -7% | 2% | 2% | 18µM*

Screening data as filed in PubChem BioAssay.
